An excerpt weighted towards active compounds, which were near 10% of everything screened.
Lamin A splicing: modulators of lamin A splicing; HeLa LMNA splicing GFP/RFP minigene ratio, 48 h; Potency, µM (titrated, usually from 46.1 µM), for the others: at the highest dose ratio change, negative = inhibition, most hits filed as inhibitors; 200,000 compounds, 0.01% hits; AID 1487; active means well fitted inhibition curve with a large enough effect in the signal ratio, with a control signal flat, not every such curve was filed as active; inconclusive means small, poorly fitted or top-dose-only effect, or effect the other way, or a change in a side signal; the % refers to the signal ratio; further: potency means the concentration at half of the fitted maximal effect
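S3 HeLa stable clones carrying a lamin A-EGFP splicing minigene plus DsRed2 were seeded at 600 cells/well in Opti-MEM with 2% FBS, pin-dosed and incubated 48 h at 37°C. Acumen cytometry (488 nm) gave the GFP/RFP total-intensity ratio.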
ALDH1A1 inh: ALDH1A1 (human) enzyme inhibition; Purified ALDH1A1, NADH fluorescence, propionaldehyde substrate; 220,000 compounds, 7.3% hits; P00352; Potency, µM (series often up to 75.3 µM), for inactives: at the top dose activity, negative = inhibition, actives largely listed as inhibitors;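 further: potency means the concentration at half of the fitted maximal effect; plate controls were no enzyme wells and a reference inhibitor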
Target sequence (P00352 whole entry, looked up): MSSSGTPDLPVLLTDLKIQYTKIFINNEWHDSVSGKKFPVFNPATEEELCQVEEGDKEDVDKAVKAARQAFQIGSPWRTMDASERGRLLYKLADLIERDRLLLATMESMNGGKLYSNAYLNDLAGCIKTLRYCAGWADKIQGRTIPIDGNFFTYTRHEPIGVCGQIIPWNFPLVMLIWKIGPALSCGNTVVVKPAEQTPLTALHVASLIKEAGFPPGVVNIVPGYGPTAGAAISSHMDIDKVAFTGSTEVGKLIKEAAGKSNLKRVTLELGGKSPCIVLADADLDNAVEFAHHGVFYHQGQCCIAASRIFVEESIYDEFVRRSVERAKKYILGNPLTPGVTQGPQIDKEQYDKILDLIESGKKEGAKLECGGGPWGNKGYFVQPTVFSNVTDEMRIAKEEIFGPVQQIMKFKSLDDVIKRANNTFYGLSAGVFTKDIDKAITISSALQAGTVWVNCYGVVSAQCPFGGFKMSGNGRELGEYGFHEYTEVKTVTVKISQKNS
Luc counter: Kinase-Glo luciferase inhibition (counter-screen); Q27757; Potency, µM (doses to about 38.3 µM), for inactives: at the top dose activity change, negative = inhibition, actives largely listed as inhibitors; Kinase-Glo luciferase, ATP luminescence, 8 min; 200,000 compounds, 0.28% hits; active means well fitted inhibition curve with a large enough effect; inconclusive means small, poorly fitted or top-dose-only effect; further: potency means the concentration at half of the fitted maximal effect; nearly all actives have a fitted effect of over 60% in size
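Substrate mix (final 50 mM imidazole pH 7.2, 50 mM KCl, 7 mM MgCl2, 10 uM ATP, 0.01% Tween 20, 0.05% BSA) plus pin-tool compound, then Kinase-Glo detection mix; 8 min ambient, luminescence read.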
IMPase inh: IMPase inhibition in cells; CHO-M1 cells, IP1 accumulation, HTRF TR-FRET ratio; inhibition (IP1 accumulation), % at 46.1 µM; 120,000 tested, under 10 active; active means well fitted curve in the direction sought with a large enough effect in the signal ratio, not every such curve was filed as active; inconclusive means small, poorly fitted or top-dose-only effect, or a change in a side signal; inactive means no such curve, though single readings can be large or run the other way; the % refers to the signal ratio;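 further: cells stimulated with carbachol in lithium chloride buffer; plate controls were DMSO basal wells for no effect and reference inhibitor wells for full effect; higher means more IMPase inhibition seen as more IP1 and lower FRET ratio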
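Elevated IP1 in lysates lowers TR-FRET signal (665/620 ratio and 620 channel reported). Cells were CHO-M1, given carbachol (50 uM as added) plus 50mM LiCl, pH 7.4, 30 min, 37C; compounds titrated up to 46 uM; AC50 by Hill equation.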
HPGD block: inhibitors of human 15-hydroxyprostaglandin dehydrogenase (HPGD). AID 894. Potency, µM, without a hit: at the highest dose activity change, negative = inhibition, usual class: inhibitors. P15428. purified HPGD, NADH fluorescence kinetic, PGE2 substrate. 150,000 compounds, 4.3% hits; further: potency means the concentration at half of the fitted maximal effect
Target sequence (P15428 whole entry, looked up): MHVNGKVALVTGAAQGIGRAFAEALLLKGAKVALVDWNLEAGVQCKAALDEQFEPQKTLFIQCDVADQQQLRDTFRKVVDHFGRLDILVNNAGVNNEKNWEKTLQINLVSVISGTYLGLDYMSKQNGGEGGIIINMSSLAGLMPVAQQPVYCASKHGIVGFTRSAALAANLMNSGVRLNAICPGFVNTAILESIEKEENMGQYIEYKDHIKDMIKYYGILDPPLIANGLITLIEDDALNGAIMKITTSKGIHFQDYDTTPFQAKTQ
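20 nM HPGD preincubated 15 min at room temperature with compound in 50 mM Tris-HCl pH 8, 0.01% Tween 20. Started with 1 mM NAD+ and 30 uM prostaglandin E2; NADH fluorescence (360/450 nm) read 5 times over 30-s intervals, last minus first.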
PNC assembly inh: inhibitors of perinucleolar compartment assembly; PC3M PTB-GFP, PNC prevalence imaging, 16 h; active compounds read low; activity change (PNC), negative = inhibition, % at 10 µM; 140,000 compounds, 3.1% hits; AID 2417;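 active means readout at or below -70, meaning at least 70% loss of cells showing the perinucleolar compartment, a nuclear body marking cancer cells; inconclusive means readout between -30 and a set limit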;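 further: plate controls were DMSO wells for no effect and camptothecin positive control wells for full effect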
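PC3M cells stably expressing PTB-GFP, 750–1000 cells/well, treated 16 h at 37 °C with compound (23 nl of library stock), in duplicate. After paraformaldehyde fixation and Hoechst stain, imaged at 20x; PNC prevalence scored by image analysis.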
An asterisk follows results filed as active; ? = inconclusive; . = no result shown; [ ] = dose if it differs, or a comment. Unless noted, the call rests on the fitted dose curve; in most records, active means well fitted inhibition curve with a large enough effect (not every such curve was filed as active); inconclusive means small, poorly fitted or top-dose-only effect, or another doubt; inactive means no such curve, though single readings can be large or run the other way. Unless noted, on the % scale 0 is the no-effect control and ±100 the full control effect.

SMILES | Lamin A splicing | ALDH1A1 inh | Luc counter | IMPase inh | HPGD block | PNC assembly inh
CCOC(=O)c1c(NC(=O)c2noc3c2CCCC3)sc(C)c1C | -1% | 22µM* | -1% | 1 | ? | 1
O=C(Nc1nc2ccccc2[nH]1)c1ccccc1F | ? | 2% | 2µM* | -12 | -2% | 12
O=C(Cn1nnc(-c2cc(C(F)(F)F)cc(C(F)(F)F)c2)n1)NNC(=S)Nc1ccc(Cl)cc1 | . | 1.3µM* | . | . | . | .
O=C(Nc1nccs1)c1cnccn1 | -3% | 0% | 2% | -5 | -9% | -100*
CCCCc1ccc(NC(=O)CSc2nc(=O)[nH]c3c2CCCC3)cc1 | 21%[46 µM] | . | . | . | . | .
COC(=O)c1ccc(NC(=O)C2C3C=CC(O3)C2C(=O)O)cc1 (centres undefined) | -8% | 4.5µM* | -1% | -2 | -18% | -28
OCCN1CCN(CC(O)COc2ccc(C34CC5CC(CC(C5)C3)C4)cc2)CC1 (centres undefined) | . | -10% | -3% | . | . | .
CN(C)CCCNC(=O)C(=O)NCC(c1ccc2c(c1)OCO2)N1CCOCC1 (centres undefined) | 5%[46 µM] | . | . | . | . | .
CN(C)S(=O)(=O)c1ccc(N2CCCC2)c(C(=O)N2CCN(c3ccc([N+](=O)[O-])cc3)CC2)c1 | -18%[46 µM] | 14µM* | 5% | . | . | .
CS(=O)(=O)Nc1ccc(C(=O)N2CCCCC2)cc1 | -16% | ? | -3% | -3 | 14µM* | 14
CCCc1nn2c(=O)cc(COC(=O)C3CCCCC3)nc2s1 | -18%[46 µM] | . | . | . | . | .
CCOc1ccccc1NC(=O)N1CCN(Cc2cc(=O)n3nc(-c4ccc(C)cc4)sc3n2)CC1 | 32%[46 µM] | . | . | . | . | .
O=C(NCc1ccco1)c1cc2c(s1)CCCCC2 | 2% | 28µM* | -9% | -6 | 16µM* | -21
CC(CCc1ccccc1)NS(=O)(=O)c1ccccc1 (centres undefined) | 5% | 10µM* | 2% | 1 | -11% | ?
CCOCCCNC(=O)/C(C#N)=C/c1cc(C)c(O)c(C)c1 | ? | 10µM* | 2% | . | . | .
CCC(Sc1nc2ncccc2o1)C(=O)Nc1ccc(OC)c(OC)c1 (centres undefined) | 11%[46 µM] | . | . | . | . | .
O=C1N=C(N2CCOCC2)SC1=C1CCCCC1 | ? | 2µM* | ? | -4 | -29% | -16
COc1ccc2nc(NC(=O)CSC3=NCCS3)sc2c1 | ? | -7% | -3% | -1 | -12% | ?
CC(C)C[C@@H](CC(=O)N[C@@H](CCCN)CC(=O)N[C@@H]1CCCC[C@H]1C(=O)N[C@H](CC(=O)N[C@@H](CCC(=O)O)CC(=O)O)Cc1ccccc1)NC(=O)[C@@H]1CCCC[C@H]1N | . | -12% | 4% | . | 0% | .
CCn1c(C(=O)NCc2cccnc2)cc2sc(Cl)cc21 | -4% | -4% | 3% | -4 | 16µM* | 43
CC(C)(CC(=O)O)CC(=O)Nc1ccc(Oc2ccc(C(C)(C)C)cc2)nc1 | . | 8.9µM* | . | . | . | .
CN(/C=C/c1c([N+](=O)[O-])c(=O)n(C)c(=O)n1C)c1ccccc1 | ? | 4% | -1% | . | . | .
CCN(CC)CCCNC(=O)c1ccc2c(c1)NC(=O)C(CS(=O)(=O)Cc1cccc(Br)c1)N2 (centres undefined) | -1%[46 µM] | . | . | . | . | .
Cc1cc(NC(=O)CSc2cn(CCNC(=O)c3ccc(F)cc3)c3ccccc23)no1 | ? | ? | -1% | 1 | -1% | -10
CCc1ccc2c(c1)c1nc(C)sc1n2CC(=O)OC | 6% | -2% | -5% | 10 | -1% | ?
SMILES | Lamin A splicing | ALDH1A1 inh | Luc counter | IMPase inh | HPGD block | PNC assembly inh
Cc1sc2nc(CN3CCOCC3)nc(N3CCOCC3)c2c1C | 6% | 14µM* | -1% | -4 | -10% | 33
COc1ccc(N(C(C)C(=O)N/N=C/c2ccc(OC(C)C)cc2)S(C)(=O)=O)cc1 (centres undefined) | ? | 14µM* | -2% | 7 | -29% | 27
C=CS(=O)(=O)c1sc(Cl)c(N2CCOCC2)c1[N+](=O)[O-] | ? | 0.22µM* | -1% | . | . | .
COc1ccccc1CN1CCCC2(CCN(C(=O)c3cnccn3)CC2)C1 | . | -6% | -2% | . | -5% | .
CSC1=C(C#N)C(c2ccccc2C)C(C#N)=C(N)N1 (centres undefined) | 25% | 22µM* | 2% | 0 | -20% | -8
CC(C)(C)c1ccc(C(=O)OCCNC(=O)c2c(Cl)nc3ccccn23)cc1 | 8% | ? | -3% | -3 | 11µM* | 3
COc1ccc(-c2nnn(CC(=O)c3ccc4c(c3)OCCO4)n2)cc1OC | ? | 28µM* | -2% | 3 | -6% | ?
C[C@@H](CCc1ccc(O)cc1)NCCc1ccc(O)c(O)c1 | -13% | -4% | -3% | 0 | 1% | .
COc1ccc(S(=O)(=O)N2CCCN(S(=O)(=O)c3ccc(OC)c(C)c3)CC2)cc1C | ? | -4% | 1% | 1 | -8% | ?
COCCNS(=O)(=O)c1ccc(-c2ccc(S(=O)(=O)NCCOC)cc2)cc1 | ? | ? | -1% | 7 | 11µM* | 0
Cc1ccc(Sc2c(C)nn(C(=O)COc3ccccc3)c2C)cc1 | . | . | . | -3 | . | .
CC(C)Oc1ccc(C(=O)CCN2CCCCC2)cc1 | -19% | 0.071µM* | -2% | 14 | -11% | ?
O=C(O)CSCC(=O)c1ccccc1 | 6% | 14µM* | 4% | 5 | -24% | 6
O=C(Nc1ccccc1N1CCCC1)c1ccc(Br)o1 | -1% | ? | -4% | 15 | -6% | 10
Fc1ccc(-c2noc3ncnc(NCCc4ccccc4)c23)cc1 | 4%[46 µM] | . | . | . | . | .
Cc1cc(/C=C2\SC(=O)NC2=O)c(C)n1-c1ccc(N2CCOCC2)cc1 | . | -5% | . | . | . | .
COc1ccc(NC(=O)CSc2ccc3c4c(cccc24)C(=O)c2ccccc2-3)cc1 | 4% | 0% | -3% | -4 | -13% | 48
CCOc1cc(N2CCCC2)ccc1[N+](=O)[O-] | -1% | -3% | -3% | . | -11% | 4
COc1ccc(C)cc1-n1nnnc1SCC(=O)NC(=O)NCc1ccco1 | 7% | 13µM* | 2% | -9 | -14% | -81*
Cc1ccccc1N1CCN(C2=NC(=O)/C(=C\c3cccs3)S2)CC1 | ? | 16µM* | -2% | . | 25µM* | 21
CCC(C(=O)Nc1cc(C)nn1-c1nc(C)cc(C)n1)c1ccccc1 (centres undefined) | 1% | ? | 2% | 9 | -15% | 34
